SMILES strings stand for the structures. In all, about 420,000 compounds went through this assay and about 64,000 (15%) were called active. Roughly 27% stayed inconclusive and do not appear here. Not all results are given here. A number with no mark means an inactive call. The call rests on the fitted dose curve; in most records, active means well fitted inhibition curve with a large enough effect; inconclusive means small, poorly fitted or top-dose-only effect; inactive means flat fitted curve, though single readings scatter.
On the % scale 0 is the no-effect control and ±100 the full control effect; potency means the concentration at half of the fitted maximal effect.

The test can be described thus: qHTS for Inhibitors of human tyrosyl-DNA phosphodiesterase 1 (TDP1): qHTS in cells in absence of CPT. Further: nearly all actives have a fitted effect of over 55% in size. The settings on record: DT40 Tdp1-/- hTDP1 cells, no CPT, ATP luminescence, 48 h; activity change, negative = growth inhibition: at 46.2 µM (top of the series). The essentials:
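Compound effects on proliferation are scored in DT40 Tdp1-/-;hTDP1 cells in the absence of CPT. ATP levels (CellTiter-Glo luminescence) are recorded after a ≥48 hr, 37 °C incubation.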
For orientation: In qHTS, concentration-response curves come from the screen itself.
Regarding `CC(=O)OCC(=O)C1CCC2C3CCC4=CC(=O)CC[C@@]4(C)C3CC[C@]12C` (stereo not given in full), the “activity change, negative = growth inhibition” value was -25.1%. As to `O=C(NCCC1CCCCN1S(=O)(=O)c1ccccc1)C(=O)NCC1CCCO1` (stereo not given), the “activity change, negative = growth inhibition” value is 4.61%. Turning to `CCC(=O)Nc1ccc(C(=O)N2CCN(C(=O)c3ccco3)CC2)cc1`, the “activity change, negative = growth inhibition” value was -8.96%. Still for that read-out and setting: then `COc1ccc(NC(=O)CCc2nnc3n(CC(C)C)c(=O)c4ccccc4n23)cc1OC`, with -22.6%. For the molecule `COCCn1c(C)cc(C(=O)CSc2nc3ccccc3c(=O)n2C(C)COC)c1C` (stereo not given), the Potency is 9.2 µM (active). As for `O=C(C1CCC1)N1CCN(S(=O)(=O)c2ccc([N+](=O)[O-])cc2)CC1`, the “activity change, negative = growth inhibition” value was 3.7%. On to `COc1ccc(/C=C/c2ccnc3ccccc23)cc1OC`, for which the Potency was 12.6 µM (active). As to `CC1=NNC(=O)C1CCC(=O)N/N=C\c1cccc(Cl)c1` (stereo not given), the “activity change, negative = growth inhibition” value was 6.28%. On the same count and under the same terms, then `Cc1cc(NC(=O)CSc2ncc(C(F)(F)F)cc2Cl)no1`, with -18.9%; and `Cc1ccc2c(c1)C(O)(CC(=O)c1cccc(-n3cccc3)c1)C(=O)N2` (stereo not given), with 10.3%.

For `CC(=O)c1nnn(-c2ccc(Cl)cc2C#N)c1C`, the “activity change, negative = growth inhibition” value was -23.2%. Same read-out and setting: then `Cc1nc(Cl)c(C#N)c2c1CCCC2`, with -8.66%; and `CCOC(=O)c1cccc(NC(=O)CCOc2ccccc2)c1`, with -11.2%. As to `Cn1cc(C2OC(=O)c3ccccc32)c2ccccc21` (stereo not given), the “activity change, negative = growth inhibition” value is -28.3%. Still for that read-out and setting: then `CCOc1ccc(OCC)c(NC(=O)C(NS(=O)(=O)c2ccc3c(c2)oc(=O)n3C)C(C)C)c1` (stereo not given), with -14.7%; and `CC(=O)Oc1ccc(C)cc1N1C(=O)c2ccc(C(=O)O)cc2C1=O`, with -15.5%; and `COc1ccc(C(=O)NC(Cc2ccc(OC(=O)c3ccc(OC)cc3)cc2)C(=O)O)cc1` (stereo not given), with 2.2%.

Regarding `N#C/C(=C\C1=C(N2CCOCC2)C(=C\c2ccccc2)/CC1)C(=O)Nc1ccccc1F`, the Potency is 14.6 µM (active). In the case of `O=C(Nc1cccc(F)c1)N1C2CCC1CC(O)(c1cccnc1)C2` (stereo not given), the “activity change, negative = growth inhibition” value was -5.57%.

Consider `Cc1ccc(S(=O)(=O)Nc2nc(N)n(-c3ccccc3)n2)cc1`, for which the “activity change, negative = growth inhibition” value is -9.97%. The same measure, in the same setting: next, `CCNC(=O)C1CCCN(C(=O)c2cc(F)ccc2C)CC1` (stereo not given): -17.4%. In the case of `COCCNC(=O)c1ccc2c(c1)ncn2-c1ccc(C)c(Cl)c1`, the Potency is 14.6 µM (active).

For `O=C(NCc1ccccc1)C1c2ccccc2OCC(=O)N1CCCN1CCOCC1` (stereo not given), the “activity change, negative = growth inhibition” value is -1.27%. On the same count and under the same terms, then `CC(=O)Nc1ccc(S(=O)(=O)N2CCN(S(=O)(=O)c3cccs3)CC2)cc1`, with -1.48%. Regarding `Cc1ccc(C(=O)N/N=C/c2cccc3ccccc23)cn1`, the “activity change, negative = growth inhibition” value is -2.46%. Take `Cc1nc2ccc(C(=O)N3CCSCC3)cc2s1`: the “activity change, negative = growth inhibition” value is -8.92%.

`CCOCCCN1C(=O)CN(C2CCCCC2)C(=O)C1c1ccc(OCC)c(OC)c1` (stereo not given): the “activity change, negative = growth inhibition” value is -15.8%.

Turning to `CCc1ccccc1NC(=O)CSc1nnc(-c2ccncc2)o1`, the “activity change, negative = growth inhibition” value is -5.21%.

Consider `CCc1ccccc1NC(=S)N(CCN1CCCCCC1)Cc1ccco1`, for which the “activity change, negative = growth inhibition” value is -1.1%.

Take `CCCCCCC1(C)NC(c2ccc3c(c2)OCO3)=CC(c2ccccc2O)N1` (stereo not given): the Potency was 15.8 µM (active). Consider `CCNC(=S)N1CCC(c2nc3cc(C)c(C)cc3[nH]2)CC1`, for which the “activity change, negative = growth inhibition” value was -14.5%. Take `CCOc1ccc(OCC)c(-c2c(=O)n(OCc3ccc(Cl)cc3)c3ccccc3[n+]2[O-])c1`: the Potency was 8.2 µM (active).

On to `COc1ccc(C(=O)Nc2ccc(S(=O)(=O)Nc3onc(C)c3C)cc2)cc1OC`, for which the “activity change, negative = growth inhibition” value was -5.48%. On to `COc1ccc(NS(=O)(=O)c2ccc(C)c(C(=O)N(C)Cc3ccc(OC)cc3OC)c2)cc1`, for which the Potency was 18.4 µM (active). For the molecule `CSc1nc2ccc(NC(=O)c3c(F)cccc3F)cc2s1`, the “activity change, negative = growth inhibition” value was -1.17%. Take `C=CCc1ccccc1OCC(O)CN1CCN(CCO)CC1` (stereo not given): the “activity change, negative = growth inhibition” value was 20.7%. With `O=C(NCc1ccccc1)c1ccc(CNc2c(N3CCCC3)c(=O)c2=O)cc1`, the “activity change, negative = growth inhibition” value was 6.59%. Still for that read-out and setting: then `CC(=O)NS(=O)(=O)c1ccc2c(c1)Cc1cc(S(=O)(=O)NC(C)=O)ccc1-2`, with -11%; and `COC(=O)Cc1ccc(Oc2ncc(C(F)(F)F)cc2Cl)cc1`, with -12.9%; and `C/C=C/C(=O)Nc1nnc(C(C)C)s1`, with -22.6%.

On to `Fc1ccccc1CNC(=S)Nc1ccc(Cl)cc1`, for which the Potency was 20.6 µM (active). Same read-out and setting: next, `CCOC(=O)NN1C(=O)c2ccccc2NC1c1ccccc1O` (stereo not given): 23.1 µM (active). Consider `CCOc1ccc(-c2cc(C(=O)N/N=C/c3ccc(O)cc3)c3ccccc3n2)cc1`, for which the Potency is 0.651 µM (active). For `CCOc1cccc(NC(=O)c2ccc(F)c(S(=O)(=O)N(CC)c3cccc(C)c3)c2)c1`, the Potency is 25.9 µM (active).

Turning to `COc1ccc(OC)c(S(=O)(=O)N2CCCC(C(=O)N3CCC(C(N)=O)CC3)C2)c1` (stereo not given), the “activity change, negative = growth inhibition” value is 0.564%. Regarding `COc1ccc(C2CC(c3ccccc3)Nc3ncnn32)cc1` (stereo not given), the “activity change, negative = growth inhibition” value was -9.25%. On the same count and under the same terms, then `O=C(Cn1ccc(=O)[nH]c1=O)Nc1ccc(C(=O)O)c(O)c1`, with -0.311%; and `CCCC(=O)N1CCC(CCC(=O)NC2CC2)CC1`, with 3.6%. As for `CNc1ncnc2ccc(-c3cccc(NS(C)(=O)=O)c3)cc12`, the Potency is 18.4 µM (active). `CN(C(=O)c1ccccc1)c1nccnc1C#N`: the “activity change, negative = growth inhibition” value was -11.8%. Take `CC(=O)c1cc2c(cc1N)OCO2`: the “activity change, negative = growth inhibition” value is -20.4%. Still for that read-out and setting: then `S=C1Nc2cc(Cl)ccc2Sc2ccccc21`, with 8.29%. Consider `Cc1ccc2nc(/C(C#N)=C/c3ccc(-c4ccc(C(=O)OC(C)C)cc4)o3)[nH]c2c1`, for which the Potency is 5.17 µM (active). For the molecule `Cc1nc2nc[nH]n2c(=O)c1NC(=O)c1cccc(OCC(C)C)c1`, the “activity change, negative = growth inhibition” value was -10.7%. In the case of `CCOC(=O)C1=C(CN2CCCCCC2)NC(=O)NC1c1cccc([N+](=O)[O-])c1` (stereo not given), the Potency is 20.6 µM (active).
